The campaign covered roughly 48,000 compounds. About 13,000 (27%) showed an effect of 50% or more. The list shows a part of the results.
Tested on: Wolbachia pipientis
Assay: Anti-Wolbachia Cell-Based Screen
Format: functional
Design: scale not given: in the data most compounds retested in dose-response had high values
Conditions: 5 µM

SMILES | Percent Effect
CCC(=O)N1CCCC(C(=O)NCc2noc(Cc3ccccc3)n2)C1 (stereo not drawn) | 1.423%
Cl.Fc1ccc(Cc2cnc(C3CCCN3)cn2)cc1 (stereo not drawn) | 101.6%
N#CCCCN1CCCC1Cc1ccccc1 (stereo not drawn) | -5.887%
CSCc1nc(CNC(=O)c2cnn(C(C)C)c2)cs1 | -8.764%
CCN1C(=O)CCCC12CCCN(C(=O)c1ccsc1)C2 (stereo not drawn) | 0.7078%
CCNc1ncc(C(=O)N2CCOC(CCCC(C)C)C2)cn1 (stereo not drawn) | 18.06%
NC(=O)C1CCN(c2cncc(-n3cccn3)n2)CC1 | 4.657%
O=C(O)[C@@H]1CN(C(=O)c2cc(C3CC3)n[nH]2)C[C@H]1c1cccc(F)c1 | -7.697%
Cc1nc(C2CCCN2C(=O)c2ccc(=O)n(C)n2)no1 (stereo not drawn) | 4.232%
Cc1ccc(C(=O)NCC(c2cnn(C)c2)N(C)C)c(O)c1 (stereo not drawn) | 194.8%
Cc1[nH]c(=O)c(C#N)cc1C(=O)N1C[C@@H](CN2CCCC2)C[C@H](CO)C1 | 10.61%
O=C(COc1ccc2c(c1)CCC2)NS(=O)(=O)c1cncc(Br)c1 | -16.45%
CCN1CCCC(C)(C(=O)NCc2nccn2Cc2ccccc2)C1 (stereo not drawn) | 105.1%
CNC(=O)c1cccc(CNC(=O)C2CC(=O)N(CCN(C)C)C2)c1 (stereo not drawn) | -3.95%
CCOc1ccc(C(C)NC(=O)N2CCC(C(N)=O)CC2)cc1OC (stereo not drawn) | -11.4%
COCC(Nc1ncnc2sc(C(=O)O)c(C)c12)c1ccnn1C (stereo not drawn) | 6.074%
N#Cc1ccc(CCC(=O)N2CCC(CN3CCOCC3)CC2)cc1 | 91.48%
O=C(NCCCO)Nc1cccc(I)c1 | 5.16%
COc1cccc(OC)c1C(=O)N1CC(=O)N(C2CCC2)CC(O)C1 (stereo not drawn) | 125.2%
O=C(O)C(=O)O.c1ccc2c(c1)SCCC2NCc1ccc(N2CCOCC2)cc1 (stereo not drawn) | -0.4171%
Cc1nc(CN(C)C2CCN(CC3CCC3)C2)no1 (stereo not drawn) | 98.61%
Cc1cnn(CC2CN(CCS(=O)(=O)C(F)(F)F)CCO2)c1 (stereo not drawn) | -38.13%
O=C(O)c1c(Cl)ncn1-c1ccccc1 | 76.14%
N#Cc1cccnc1N1CCCC(CO)(CCOc2ccccc2)C1 (stereo not drawn) | 0.3876%
c1ccc(CNC2CCc3ncnn3C2)nc1 (stereo not drawn) | -4.327%

SMILES | Percent Effect
CN(Cc1ccsc1)C(=O)Nc1ccc(S(C)(=O)=O)nc1 | -1.265%
CCn1c(C2CCCN(S(=O)(=O)C3CC3)C2)nn(CCN(C)C)c1=O (stereo not drawn) | 1.006%
CC(C)c1nc(C2CCCN(C(=O)c3ccnc(N(C)C)c3)C2)no1 (stereo not drawn) | -3.864%
Cn1cc(CN2CC[C@H]3C[C@H](c4nc(C5CC5)cs4)O[C@@H]3C2)cn1 | 15.37%
COC(=O)c1cccc(C(=O)N2CCN(c3ccc(OC)cc3)CC2)n1 | 142.3%
CC(=O)N(C)C1CCN(C(=O)c2cccc3c2ccn3C)CC1 | 129.7%
CN(C)C(=O)N1CC[C@@H](O)[C@@H]1Cc1cnn(C)c1 | 3.844%
COC(=O)C1CN(Cc2ccccc2C(C)(C)C#N)CCO1 (stereo not drawn) | 1.007%
O=C1CCC(C(=O)NCCOc2cccc(Cl)c2Cl)CN1 (stereo not drawn) | -0.2416%
Cn1cnc(S(=O)(=O)NCC2(O)CCc3ccccc3C2)c1 (stereo not drawn) | -0.2896%
O=C(NCCc1cccc(F)c1)c1nc2c(s1)CCCN2C(=O)C1CC1 | 109.4%
CCS(=O)(=O)c1ncc(CN2CCSCC2)n1CCc1ccccc1 | 0.5583%
Cc1cccc(CN2CCC(c3nnsc3S(C)(=O)=O)CC2)n1 | 122.9%
COc1ccc(CNC(=O)N2CCN(CC(O)C3CC3)CC2)cc1.Cl (stereo not drawn) | 99.74%
CC(C)c1ncncc1C(=O)N1CCN(Cc2cscn2)CC1 | -5.142%
CN1CC(c2ccccc2)C2(CCN(C(=O)c3ccc[nH]3)CC2)C1=O (stereo not drawn) | -2.349%
O=C(Cn1ccnc1)N1C[C@@H]2CC[C@H](Oc3ccccc3)[C@@H]2C1 | -14.9%
Cc1ccsc1C(=O)N1CCC2(CC1)C(=O)N(C)CCN2CC1CC1.O=C(O)C(F)(F)F | 98.73%
COCCN1CCN(CCS(=O)(=O)c2cccc(OC)c2)CC1 | 2.005%
CC(C)CCc1cc(C(=O)O)nc2[nH]c(=O)[nH]c(=O)c12 | 107.7%
NCCC1CN(c2nc(-c3ccccc3)nc3c2CCNC3)CCO1 (stereo not drawn) | -13.03%
Cn1cccc1C(=O)N1C[C@@H]2C[C@@H](c3nnc(C4CC4)o3)O[C@@H]2C1 | 104.3%
COc1ncccc1NC(=O)N1CCC(C(=O)NC(C)C)CC1 | 0.676%
O=C(O)C(F)(F)F.O=C(c1cccs1)N1CC[C@@H]2CN(C3CCOCC3)CCO[C@@H]2C1 | 103%
NCC1(CN2CCOCC2)CCCCC1 | 7.377%

SMILES | Percent Effect
CCn1cc(NC(=O)C2CCN(Cc3noc(C4CC4)n3)CC2)cn1 | 113.1%
Cc1cccc(C(C(=O)N2CC(c3ccncc3)C2)N(C)C)c1 (stereo not drawn) | -5.316%
CCCNC(=O)Cn1cc(C#N)c(=O)c2cc(Br)ccc21 | -9.356%
COCc1noc(C2(c3ccc(F)cc3)CC2)n1 | 1.348%
CNC(=O)NC(=O)C(C)N1CCCc2cc(OC)ccc2C1 (stereo not drawn) | -11.16%
CN(C)C(=O)c1n[nH]c2c1CN(CC1CCC1)C2.O=C(O)C(F)(F)F.O=C(O)C(F)(F)F | 93.12%
Cc1cc(-n2nc(C)nc2-c2cn(CCN)nn2)ccn1 | -45.52%
COCCNC(=O)CCNc1ccc(Cl)cn1 | -1.356%
O=C(O)CN1CCc2onc(C(c3ccccc3)c3ccccc3)c2C1 | -16.17%
CC(C)Sc1ccc(N2CCN(Cc3ccccn3)CC2)nn1 | 14.48%
CN1C(=O)C(C)(C)COc2ccc(NS(=O)(=O)Cc3ccccc3)cc21 | 99.35%
Cc1cccc(C)c1OC1CN(Cc2cnc(N3CCCC3)nc2)C1 | 1.788%
Cc1ccc(-c2cc(C(=O)NCCCc3csc(N)n3)[nH]n2)s1 | -6.732%
CCC(CO)N(Cc1cccnc1)Cc1ccc(-c2ccn[nH]2)s1 (stereo not drawn) | 4.35%
CC(C)N(C)S(=O)(=O)N(C)Cc1ccc2c(c1)OCCO2 | 98.7%
CCC(NC(=O)C(C)(C)C)c1ccccc1C (stereo not drawn) | 109.5%
CN(C)C(=O)c1cccc(CCNc2ccccc2S(C)(=O)=O)c1 | -12.66%
CCNC(=O)C1CCN(c2nc(-c3ccco3)nc3c2CCNCC3)C1 (stereo not drawn) | 5.847%
Cc1oc(CNC(=O)Cc2cccc(OC(F)F)c2)cc1C(=O)O | 1.075%
Cc1ccc(C(N)c2cccc(S(C)(=O)=O)c2)cc1 (stereo not drawn) | 1.85%
CC(=O)N1CCC(N[C@@H]2CO[C@H](CNC(=O)c3cccs3)[C@H]2O)CC1 | 1.318%
COc1ccc(CN2CCn3cc(CNC(=O)C4CCC4)nc3C2)cc1.O=C(O)C(F)(F)F | -6.087%
Nc1ccc(CC2CCCN(Cc3c[nH]cn3)C2)nn1 (stereo not drawn) | 105.7%
CC(C)n1nc(Cn2cccc2)c2c1CN(C1CCOCC1)C2.O=C(O)C(F)(F)F | -6.023%
O=C(NCCNCc1cccc2c1OCCCO2)C1CCCC1 | -19.03%

SMILES | Percent Effect
CCS(=O)(=O)N(C)C1CCN(C(=O)c2cccc(Cl)c2)CC1 | -7.301%
NC(=O)NCCC(=O)N1CCC(c2cc(Cc3ccccc3)n[nH]2)CC1 | -24.35%
N[C@H]1CN(CCCOc2ccccc2)C[C@@H]1C1CC1 | -13.64%
O=C(c1ccoc1)N1CC[C@H]2C[C@@H](c3nnc(C4CC4)o3)O[C@@H]2C1 | 103%
CC(C)(C)OCCN1CCCC1c1nc(Cc2ccc(F)cc2)no1 (stereo not drawn) | 28.24%
Cc1cc(C(=O)Nc2ccc(N3CCCC3)cn2)ccc1-n1cncn1 | -6.985%
Cc1nc[nH]c1CN(Cc1ccccc1)Cc1nccs1 | 10.51%
CCc1ccc(S(=O)(=O)Nc2cc(OC)c(OC)cc2C(=O)O)s1 | -0.559%
COc1ccc(N2CCCN(C(=O)Cc3csc(C)n3)CC2)cc1 | -1.36%
CN(C1CCCCC1)S(=O)(=O)NC1CCN(c2ncccn2)CC1 | -8.607%
CCOc1ncccc1C(=O)N1CCCC(c2nccn2CCOC)C1 (stereo not drawn) | -5.342%
OCC(CO)Nc1ccc2c(Cl)ccc(Cl)c2n1 | 1.659%
CN1CCC(c2n[nH]c(=O)n2-c2cccc(Cl)c2)CC1 | -11.2%
O=C(c1csc(-c2ncccn2)n1)N1CCN(C2CCCC2)CC1 | -8.107%
CS(=O)(=O)NCCCSCc1cccc2cccnc12 | -10.2%
CN(C)c1nccc(N(C)Cc2nc3ccccc3n2C)n1 | -8.65%
CNS(=O)(=O)c1cccc(CNC(=O)CCc2ccsc2)c1 | 10.65%
c1cncc(CN2CCC(NCCc3ccc4c(c3)CCO4)CC2)c1 | 11.75%
COC(=O)C(NC(=O)CC(C)C)c1cc(F)ccc1F (stereo not drawn) | 110.3%
COc1ccc(C(=O)Nc2cnn(CC(=O)NC3CCCC3)c2)c(O)c1 | -2.411%
COCCC(=O)NCCCOC1CCCc2ccccc21 (stereo not drawn) | 3.193%
CCOc1ccc(CN2C(=O)CC(C)(C)C2=O)nc1 | -21.77%
CCC(=O)N1CCCC1c1nc(N(C)C)ncc1-c1ccc(Cl)cc1 (stereo not drawn) | 84.51%

Source: ChEMBL document CHEMBL3988442, “University of Dundee, Small-Polar-MMV Screening Library” (2021)
